The campaign covered roughly 65,000 compounds. About 45 (0.07%) were called active. Calls come from the whole dose curve. The list is a sample of the results.
Tested on: Schistosoma mansoni peroxiredoxin 2 (Prx2)
Assay: Schistosoma Mansoni Peroxiredoxins (Prx2)
Conditions: S. mansoni Prx2 activity coupled to TGR/GSH (TGR is thioredoxin glutathione reductase), NADPH fluorescence loss, qHTS
From the text: NIH Molecular Libraries Screening Centers Network [MLSCN]
NIH Chemical Genomics Center [NCGC]
David Williams [Illinois State University]
Schistosoma mansoni, a causative agent of schistosomiasis, resides in the bloodstream of their host up to 30 years without being eliminated by the host immune attack. One proposed survival mechanism is the production of an antioxidant "firewall" that neutralizes the oxidative assault of the host's immune attack. Schistosoma mansoni peroxiredoxins (Prx) are important parasite antioxidant proteins that play a crucial role in redox balance mechanisms. […] First, the proteins are essential for the parasite survival. […] Third, the protein(s) is amenable for study at the molecular level and can be produced in bacteria in large quantities, in soluble and active form. Inhibition of Prx activity was screened in a coupled-enzyme format with reducing equivalents being transferred from NADPH to […] intermediate via thioredoxin/glutathione reductase (TGR)-catalyzed reaction, then from thioredoxin to hydrogen peroxide via Prx-catalyzed electron transfer. A decrease in the fluorescence intensity of NADPH was used to measure the enzyme activity. Purified S. mansoni TGR and Prx were provided by Professor David L. Williams, Illinois State University.
NCGC Assay Protocol Summary:
100 mM phosphate buffer, pH 7.4, 10 mM EDTA, 0.01% Tween-20.
100 uM NADPH/25 nM TGR/700 uM GSH/50 nM Prx2 mixture in columns 1, 2, 5-48. Titration of control potassium antimonyl tartrate (PAT, from 1 mM, then 1:5) pin-transferred to lower half of column 2. Column 1 and upper half of column 2 are neutral (100% activity).
Three uL of reagents were dispensed to 1536-well Greiner black plates. Compounds and controls (20 nL) were transferred via Kalypsys PinTool. The plates were incubated for 15 min at room temperature, and then a 1 uL aliquot of 400 uM NADPH/700 uM GSH was added, immediately followed by a 1uL aliquot of 2.5 mM H2O2 (to start the reaction). The plate was transferred to ViewLux (Perkin-Elmer) High-throughput CCD imager where kinetic measurements (every 30 sec, for a total of 8 min) of NADPH fluorescence were taken using 365 nm excitation/450 nm emission filter set. During dispense, enzyme-containing reagent bottles were kept submerged into 4 deg C water bath to minimize degradation.
Keywords: NIH Roadmap, MLSCN, MLI, MLSMR, David Williams, Peroxyredoxin, Schistosoma mansoni, prx2, prx, , qHTS, NCGC
Potency is the fitted concentration of half-maximal effect.

| Structure (SMILES) | Potency |
| --- | --- |
| Oc1ccc2ccccc2c1C=NCc1c(O)ccc2ccccc12 | > 57 µM (inactive) |
| CC(C)(O)[C@H]1[C@H]2OC(=O)[C@@H]1[C@]1(O)C[C@H]3O[C@]34C(=O)O[C@H]2[C@]14C | > 25.6 µM (inactive) |
| CC(C)[C@H](CO)Nc1nc(Nc2cc(N)cc(Cl)c2)c2ncn(C(C)C)c2n1 | > 57 µM (inactive) |
| O=c1[nH]c(=O)n([C@H]2C[C@H](O)[C@H](CO)O2)cc1Br | > 57 µM (inactive) |
| COc1cccc(Cn2c(=O)c(CCc3ccccc3)nc3cnc(N(C)C)nc32)c1 | > 11.4 µM (inactive) |
| COc1ccccc1CNc1ncncc1-c1cccnc1 | > 57 µM (inactive) |
| COc1ccc(NC(=O)N2CC3(CCN(C(C)=O)CC3)C2)cc1 | > 57 µM (inactive) |
| Cc1ccccc1-c1nc(N(C)Cc2ccco2)c2ccccc2n1 | > 57 µM (inactive) |
| O=C(c1cc(C(F)(F)F)cc(C(F)(F)F)c1)N1CCC2(CCCN(Cc3ccncc3)C2)CC1 | > 57 µM (inactive) |
| C[C@H](CCC(=O)NCC(=O)O)[C@H]1CC[C@H]2[C@H]3[C@@H](C[C@@H](O)[C@]12C)[C@]1(C)CC[C@H](O)C[C@@H]1C[C@@H]3O | > 57 µM (inactive) |
| Cc1nc2cnc(Nc3ccccc3)nc2n(C[C@H]2CCCO2)c1=O | > 57 µM (inactive) |
| CC[N+](C)(CC)CCC[n+]1c(-c2ccccc2)c2cc(N)ccc2c2ccc(N)cc21 | > 57 µM (inactive) |
| NCC[Se][Se]CCN | > 57 µM (inactive) |
| CCCC[C@H]1C(=O)N(c2ccccc2)N(c2ccc(O)cc2)C1=O | > 57 µM (inactive) |
| FC(F)(F)c1ccccc1-c1cc(NCc2ccccc2)ncn1 | > 57 µM (inactive) |
| O=C(Nc1cccc(F)c1)N1CC2(CCN(C(=O)c3cnccn3)CC2)C1 | > 57 µM (inactive) |
| COCCn1c(=O)c(CCc2ccccc2)nc2cncnc21 | > 57 µM (inactive) |
| O=C(c1cnccn1)N1CCC2(CCCN(Cc3ccccc3)C2)CC1 | > 57 µM (inactive) |
| COc1ccc(-c2nc3cnc(Oc4ccccc4)nc3n(Cc3cccs3)c2=O)cc1 | > 57 µM (inactive) |
| COCCn1c(=O)c(-c2cccs2)nc2cncnc21 | > 57 µM (inactive) |
| Cc1noc(C)c1-c1nccc(N2CCOCC2)n1 | > 57 µM (inactive) |
| O=C(c1cc(C(F)(F)F)cc(C(F)(F)F)c1)N1CCC2(CCCN(c3ccccn3)C2)CC1 | > 57 µM (inactive) |
| C/C=C1\C(=O)C[C@@H]2[C@@H]3CCC4=CC(=O)CC[C@@]4(C)[C@H]3CC[C@@]12C | > 57 µM (inactive) |
| CS(=O)(=O)N1CCC[C@@]2(CCN(c3ccncc3)C2)C1 | > 57 µM (inactive) |
| CCS(=O)(=O)N(C)[C@@H]1c2cc(C#N)ccc2OC(C)(C)[C@H]1O | > 57 µM (inactive) |
| O=C(c1ccco1)N1CCC[C@@]2(CCN(Cc3nccs3)C2)C1 | > 57 µM (inactive) |
| COC(=O)[C@@]1(Cc2ccc(F)cc2)[C@H]2c3cc(C(=O)N4CCCC4)n(C[C@H](O)CO)c3C[C@H]2CN1C(=O)c1ccccc1 | > 57 µM (inactive) |

| Structure (SMILES) | Potency |
| --- | --- |
| Cc1nc2cnc(Nc3ccccc3)nc2n(Cc2ccc(F)cc2)c1=O | > 57 µM (inactive) |
| O=C(c1cccc(F)c1)N1CCC2(CC1)CCN(c1ccccc1)CC2 | > 57 µM (inactive) |
| Cc1nc2cnc(Oc3cccc(Cl)c3)nc2n(C2CC2)c1=O | > 57 µM (inactive) |
| NC[C@@H]1O[C@H](O[C@@H]2[C@H](O[C@@H]3O[C@H](CO)[C@@H](COC[C@H]4O[C@@H](CN)[C@@H](O)[C@@H](O)[C@@H]4N)[C@@H]3O)[C@@H](O)[C@@H](N)C[C@H]2N)[C@@H](N)[C@H](O)[C@@H]1O | > 57 µM (inactive) |
| CC(C)(C)NCC[C@@H](O)c1cc(C(F)(F)F)nc2c(C(F)(F)F)cccc12 | > 57 µM (inactive) |
| CCNCCCNCCCNCCCNCC | > 57 µM (inactive) |
| COCC(=O)N1CCC2(CCCN(c3ccccc3)C2)CC1 | > 57 µM (inactive) |
| c1cncc(-c2nc(N3CCNCC3)c3ccccc3n2)c1 | > 57 µM (inactive) |
| c1ccc(CCN2CCN=C2Cc2ccccc2)cc1 | > 57 µM (inactive) |
| COC(=O)[C@@]1(Cc2ccccc2)[C@H]2c3cc(C(=O)N4CCCC4)n(Cc4ccc(C)o4)c3C[C@H]2CN1C(=O)c1ccccc1 | > 57 µM (inactive) |
| Cc1nc2cnc(N3CCNCC3)nc2n(Cc2ccc(F)cc2)c1=O | > 57 µM (inactive) |
| COC(=O)[C@H](C)[C@H]1C[C@]1(C)[C@H](NC(=O)OCc1ccccc1)c1ccccc1 | > 57 µM (inactive) |
| O=c1c(-c2ccc(F)cc2)nc2cnc(N3CCNCC3)nc2n1Cc1cccs1 | > 11.4 µM (inactive) |
| CCC[C@@H]1C[C@@]1(CCC)C(NS(=O)(=O)c1cccc2cccnc12)c1ccc(Cl)cc1 (stereo partly drawn) | > 57 µM (inactive) |
| NS(=O)(=O)c1cc(C(=O)O)c(Cl)c([N+](=O)[O-])c1Cl | > 57 µM (inactive) |
| O=c1[nH]c(=O)c2nc3ccccc3nc2[nH]1 | > 57 µM (inactive) |
| N#Cc1ccc(CN2CCCC3(CCN(C(=O)c4ccco4)CC3)C2)cc1 | > 57 µM (inactive) |
| CC(=O)N1CCC2(CCCN(Cc3ccccc3)C2)CC1 | > 57 µM (inactive) |
| CN1[C@H]2CC(OC(=O)[C@@H](CO)c3ccccc3)C[C@H]1[C@H]1O[C@H]12 (stereo partly drawn) | > 57 µM (inactive) |
| COc1ccc2nccc(C(=O)O)c2c1 | > 25.6 µM (inactive) |
| CN(Cc1ccco1)c1cc(-c2ccccc2C(F)(F)F)ncn1 | > 57 µM (inactive) |
| COc1ccc(-c2nc3cnc(N(C)C)nc3n(Cc3cccs3)c2=O)cc1 | > 57 µM (inactive) |
| Cn1cccc1C(=O)N1CCC2(CC1)CN(c1cccc(-c3ccccc3)c1)C2 | > 57 µM (inactive) |
| O=C(c1ccc([N+](=O)[O-])cc1)[C@@H](Br)[C@@H](Br)c1ccnc2ccccc12 | > 57 µM (inactive) |
| CCCN(C/C=C\I)[C@@H]1CCc2cccc(O)c2C1 | > 57 µM (inactive) |
| O=C(c1ccncc1)N1CCC2(CCCN(C(c3ccccc3)c3ccccc3)C2)CC1 | > 57 µM (inactive) |

Source: PubChem BioAssay AID448 (National Center for Advancing Translational Sciences (NCATS), 2006)
